What all share (assay): NCI-60 one-dose screen, 48 h (100 = growth as untreated, 0 = no growth, -100 = all killed)
Test [1] concerns DU-145 prostate. Particulars: 10 µM unless noted.
Test [2] relates to K-562 leukemia. The conditions noted are these: 10 µM unless noted.
In test [3] the test system is MALME-3M melanoma. The conditions noted are these: 10 µM unless noted.
Test [4] relates to MDA-MB-231 breast. The conditions noted are these: 10 µM unless noted.
The subject of test [5] is RXF 393 renal. The conditions noted are these: 10 µM unless noted.
Test [6] has as its system SF-268 CNS. The conditions noted are these: 10 µM unless noted.
The test system of test [7] is SF-295 CNS. The conditions noted are these: 10 µM unless noted.
For test [8], the system named is SF-539 CNS. The conditions noted are these: 10 µM unless noted.
Test [9] relates to UACC-257 melanoma. The conditions noted are these: 10 µM unless noted.
Test [10] has as its system M14 melanoma. Particulars: 10 µM unless noted.
Test [11] relates to HCT-15 colon. The conditions noted are these: 10 µM unless noted.
For test [12], the system named is HT29 colon. Particulars: 10 µM unless noted.
The subject of test [13] is SNB-75 CNS. Particulars: 10 µM unless noted.
Test [14] deals with SNB-19 CNS. The conditions noted are these: 10 µM unless noted.
Test [15] has as its system U251 CNS. Particulars: 10 µM unless noted.
Test [16] relates to PC-3 prostate. Particulars: 10 µM unless noted.
Test [17] relates to SK-MEL-5 melanoma. The conditions noted are these: 10 µM unless noted.
Test [18] deals with UACC-62 melanoma. The conditions noted are these: 10 µM unless noted.
Test [19] has as its system LOX IMVI melanoma. The conditions noted are these: 10 µM.
For test [20], the system named is SK-MEL-28 melanoma. Particulars: 10 µM unless noted.

About 83,000 compounds went through this panel and 20% of them were active in at least one assay; those are over-represented in the sample as a whole.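 Single-concentration screen, 48 h exposure, 96-well plates. Endpoint: percent growth. Below 10 = active.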 Unmarked numbers belong to inactive results. The source made the active and inactive calls.

In the case of `Cn1cc(-c2cc(N)n3nc(-c4cn(C)c5ccccc45)cc3n2)c2cc(Br)ccc21`, the growth is 27.7% in [1]; 0.853% (active) in [2]; -72.9% (active) in test [3]; -41.2% (active) in [4]; -70.1% (active) in test [5]; -47.3% (active) in [6]. Further, the growth was -53.4% (active) in test [7]; -72.3% (active) in [8]; -71% (active) in [9]; -74.4% (active) in test [10]; -79.1% (active) in test [11]; -65.1% (active) in test [12]. Besides, the growth in [13] was -35.7% (active); in [14], 7.16% (active); in [15], -72% (active); in test [16] it was -34% (active); in test [17] it was -63.5% (active); in [18], -59.7% (active). The growth in [19] was -85.3% (active); in [20], -86.4% (active).
Consider `CCOC(=O)C1=C(N)N(c2ccccc2)C2=C(C(=O)CC(C)(C)C2)C1c1ccc([N+](=O)[O-])cc1` (stereo not given), for which the growth was 106% in [1]; 83.7% in [2]; 120% in test [3]; 97.4% in test [4]; 101% in test [5]; 106% in test [6]. In addition, the growth in test [7] was 96.2%; in test [8] it was 94.3%; in [9], 112%; in test [10], 99.5%; in test [11], 86.4%; in [12], 99.4%. The growth in test [13] is 104%; in test [14] it was 94%; in test [15], 101%; in test [16], 68%; in test [17] it was 96.5%; in [18] it was 66.6%. In addition, the results for the growth in test [19] and in test [20] were 85.5% and 105%, respectively.
For the molecule `O=C(c1ccccc1)c1ccc2nc(-c3ccc(F)cc3)[nH]c2c1`, the growth in test [1] is 74.9%; in test [2], 20.9%; in test [3], 73%; in test [4] it was 42.2%; in test [5] it was 49.2%; in [6], 47.7%. In addition, the growth was 97.1% in test [7]; 50.6% in test [8]; 68.5% in [9]; 54.4% in test [10]; 23.4% in test [11]; 63.6% in test [12]. Further, the growth in [13] was 82%; in [14], 75.2%; in [15], -26.5% (active); in test [16], 56.4%; in [17] it was 60.2%; in [18], 43.2%. Besides, the figures for the growth in [19] and in test [20] were 14.3% and 63.3%, respectively.
Take `CC(=O)c1c(N)c(C#N)cn1-c1ccc(Cl)cc1Cl`: the growth in test [1] was 113%; in [2], 95.1%; in test [3], 107%; in [4] it was 99.7%; in [5], 104%; in test [6], 107%. The growth in test [7] was 116%; in [8], 99.9%; in [9], 106%; in test [10] it was 98.9%; in test [11], 99.5%; in [12], 106%. In addition, the growth was 90.5% in [13]; 102% in test [14]; 98% in test [15]; 90.8% in test [16]; 98.8% in test [17]; 80.8% in [18]. Also, the growth in test [19] is 99.2%; in [20], 106%.
For `CCOC(=O)C1=C(N)N(c2ccccc2)C2=C(C(=O)CC(C)(C)C2)C1c1ccc(N2CCOCC2)cc1` (stereo not given), the growth in test [1] was 111%; in [2], 96.9%; in test [3], 112%; in test [4], 104%; in test [5] it was 91.2%; in test [6], 97.4%. The growth in test [7] is 98.9%; in test [8], 93%; in test [9] it was 109%; in test [10] it was 101%; in test [11], 97.8%; in [12], 112%. The growth is 91.4% in test [13]; 92.9% in test [14]; 98.7% in [15]; 94.6% in test [16]; 98.7% in [17]; 83% in test [18]. For the same molecule, the growth is 93.2% in [19] and 107% in test [20].
In the case of `Cn1cc(-c2cc3nc(-c4c[nH]c5ccc(Br)cc45)cc(N)n3n2)c2ccccc21`, the growth in [1] was -85.7% (active); in [2], 0.783% (active); in test [3] it was -73.4% (active); in test [4], -63.2% (active); in test [5], -89.4% (active); in test [6], -32.7% (active). The growth in [7] was -81.8% (active); in test [8], -89.7% (active); in test [9], -84.6% (active); in test [10] it was -85.5% (active); in test [11], -85.2% (active); in [12], -83.1% (active). Moreover, the growth in test [13] is -64.5% (active); in test [14], -68.1% (active); in test [15], -89.9% (active); in test [16] it was -77.3% (active); in [17] it was -77.8% (active); in [18], -70.3% (active). In addition, the growth in [19] was -85.1% (active); in [20], -96.6% (active).
As to `CCOC(=O)C(N=Nc1ccc(S(=O)(=O)N=C(N)N)cc1)C(C)=O` (stereo not given), the growth in test [1] is 111%; in [2], 94.1%; in test [3], 129%; in test [4], 107%; in test [5], 105%; in [6], 101%. Further, the growth in test [7] is 125%; in [8] it was 104%; in test [9], 126%; in test [10], 124%; in test [11], 108%; in test [12], 107%. Moreover, the growth is 74.3% in test [13]; 101% in test [14]; 98.6% in test [15]; 98.5% in test [16]; 102% in test [17]; 99.2% in test [18]. The growth in test [19] and in [20] was 109% in each case.
With `Cc1cccc(NC(=O)CN2CCN(c3ncnc4c3cnn4-c3ccccc3)CC2)c1`, the growth was 96.7% in test [1]; 67.5% in test [2]; 99.4% in test [3]; 87.4% in test [4]; 90% in test [5]; 88.4% in test [6]. Further, the growth is 117% in test [7]; 102% in test [8]; 102% in test [9]; 94.4% in test [10]; 55.4% in test [11]; 76.1% in test [12]. Moreover, the growth in test [13] is 100%; in [14] it was 83.1%; in test [15] it was 89%; in test [16], 63.1%; in test [17], 78.5%; in test [18], 67.9%. For the same molecule, the growth was 88.1% in test [19] and 90.1% in test [20].

(Values after PubChem BioAssay (NCI).)
